Compounds without any hit were thinned out: in the full panel of roughly 79,000, 15% have a hit. Activity calls are given as the source filed them. No stated cut-off is given here; in the data, active means growth inhibition above about 70%; inactive means the rest. Where a SMILES comes first, the peptide text is derived from it. [ ]: non-standard residue; d: D form. pGlu = O=C1CC[CH](C(=O)O)N1
Assays:
[1] = NCI Yeast Anticancer Drug Screen. Data for the rad50 strain (AID 155);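 further: 0% = growth of vehicle-only cultures of the same strain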; conditions: S. cerevisiae rad50 strain growth inhibition; at 50.0 µM; active compounds read high
In short: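 Growth of the mutant yeast was measured after compound exposure and referenced to vehicle-treated cultures.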

[2] = NCI Yeast Anticancer Drug Screen. Data for the mec2-1 strain (AID 157); conditions: S. cerevisiae mec2-1 strain, at 50.0 µM, active compounds read high
In short: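 Test agents were screened against the mec2-1 yeast strain, with defined DNA repair or cell cycle alteration. Growth was scored as inhibition against vehicle-only controls.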

[3] = NCI Yeast Anticancer Drug Screen. Data for the sgs1 mgt1 strain (AID 161);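 further: 0% = growth of cultures given vehicle only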; conditions: S. cerevisiae sgs1 mgt1 strain, at 50.0 µM, active compounds read high
In short: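 Test agents were incubated with a DNA-repair-mutant yeast strain. Growth was then read and compared against vehicle-treated controls.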

[4] = NCI Yeast Anticancer Drug Screen. Data for the cln2 rad14 strain (AID 165);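 further: 0% = growth equal to vehicle treated cultures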; conditions: S. cerevisiae cln2 rad14 strain, at 50.0 µM, active compounds read high
In short: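 Growth of compound-exposed yeast (cln2 rad14 genotype) measured and expressed as inhibition relative to vehicle.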

[5] = NCI Yeast Anticancer Drug Screen. Data for the bub3 strain (AID 167); conditions: S. cerevisiae bub3 mutant strain, at 50.0 µM, active compounds read high
In short: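 Whole-cell yeast assay. The mutant strain was incubated with compounds, and growth inhibition was determined by comparison with vehicle-treated cells.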

[6] = NCI Yeast Anticancer Drug Screen. Data for the mlh1 rad18 strain (AID 175); conditions: S. cerevisiae mlh1 rad18 strain growth inhibition; at 50.0 µM; active compounds read high
In short: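 In this whole-cell yeast screen, a strain with altered DNA damage repair is challenged with compound, and its growth is measured against matched vehicle-treated controls.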

Measured: growth inhibition

CSC(=S)/C(=C/Nc1ccccn1)c1ccccc1
inactive: [1] 39.5% | [2] 14.5% | [3] -8.6% | [4] 15.2% | [5] 37.8% | [6] 14.9%

COc1nc(N)c([N+](=O)[O-])c(OC)n1
inactive: [1] -11.9% | [2] -14.8% | [3] -2.7% | [4] -28.2% | [5] -9.85% | [6] -19.4%

CC(NC(=O)C(Cc1cnc[nH]1)NC(=O)C1CCC(=O)N1)C(N)=O (stereo not drawn) ([pGlu]-His-Ala-NH2; configuration not given here)
inactive: [1] -15.4% | [2] -75% | [3] -17.3% | [4] -21.8% | [5] -12.7% | [6] -25.9%

Cc1ccc(S(=O)(=O)NC(=O)NCc2cccc(Cl)c2)cc1
inactive: [1] -0.3% | [2] 28.2% | [3] 19.8% | [4] -15.6% | [5] 13.9% | [6] 6.3%

NC(N)=NS(=O)(=O)c1ccc(N=Cc2c3ccccc3nc3ccccc23)cc1
active: [1] 98.7% | [2] 99.3% | [3] 99.2% | [4] 98.8% | [5] 96% | [6] 98.8%

CC(=O)NC(CCCNC(=O)N(CCCl)N=O)C(=O)NCc1ccccc1 (configuration not stated)
inactive: [1] -1.85% | [2] -16.5% | [3] 1.75% | [4] 23.3% | [5] 2.65% | [6] -13.6%

COc1ccc2nc(C)c3c(c2c1)C(=O)N(CCCN1CCN(CCCN2C(=O)c4c(C)nc5ccc(OC)cc5c4C2=O)CC1)C3=O
inactive: [1] 0.6% | [2] 9.4% | [3] -7.5% | [4] -25.4% | [5] 2.15% | [6] 36.5%

COC(=O)/C(C#N)=C\N1CCNC1=S
inactive: [1] -54.8% | [2] -62.8% | [3] -35.9% | [4] -15.9% | [5] -10.4% | [6] -19.5%

COc1cc(/C=N/NC(N)=O)cc(OC)c1O
inactive: [1] -0.6% | [2] -11.8% | [3] -34.4% | [4] -14.6% | [5] 33.3% | [6] -4.75%

CCCCCCCCCCCCCCCC1CCCC2CCCCC12 (configuration not stated)
inactive: [1] -9.05% | [2] 9.25% | [3] 9.5% | [4] -5.85% | [5] 12.6% | [6] -26.4%

COc1ccc(OC)c(/C=C/c2ccccc2)c1
inactive: [1] 0.5% | [2] -29.1% | [3] 8.25% | [4] -24.8% | [5] 1.6% | [6] -14.9%

Cc1ccc(S(=O)(=O)N(CCO)CC(C)O)cc1 (configuration not stated)
inactive: [1] -15.9% | [2] -24.1% | [3] -23.2% | [4] -13% | [5] -24.1% | [6] -26.8%

CCOc1c(/C=C\c2cc(/C=C/c3cccc(OC)c3OCC)c([N+](=O)[O-])cc2[N+](=O)[O-])cccc1OC
inactive: [1] 16.4% | [2] -13.7% | [3] 1.75% | [4] -36.6% | [5] -4.45% | [6] 9.55%

CC(O)CNC(=O)C(C)Oc1ccc(OCC2CCCCC2)cc1 (configuration not stated)
inactive: [1] -2.8% | [2] -12.9% | [3] 6.65% | [4] -9.7% | [5] -53.7% | [6] -15.9%

O=c1c2cc(Br)ccc2n(C2OC(CO)C(O)C(O)C2O)c(=S)n1-c1ccccc1 (configuration not stated)
inactive: [1] 30.6% | [2] 28.4% | [3] 31.7% | [4] 34.5% | [5] 50.5% | [6] 24.9%

Cc1cn2cc(-c3cccs3)nc2s1
inactive: [1] 15.2% | [2] -1% | [3] 19.4% | [4] 18.6% | [5] -7.8% | [6] 15.1%

CC(O)C(O)C(O)C(O)C=O (configuration not stated)
inactive: [1] -13.2% | [2] -11.8% | [3] 3.8% | [4] 14.1% | [5] 7% | [6] -10.2%

CC(C)CCCC(C)C1CCC2(C)C3=C(CCC12C)C1(C)CCC(=O)C(C)(C)C1CC3 (configuration not stated)
inactive: [2] 57.2% | [4] 44.5% | [5] 14.6% | [6] 34%
active: [1] 73.1% | [3] 83.5%

NC(=S)N/C=C\c1nc2ccccc2[nH]c1=O
inactive: [1] -34.4% | [2] -18.6% | [3] -39.1% | [4] -21.8% | [5] -12.1% | [6] -15.4%

O=C(C=C(C(F)(F)F)C(F)(F)F)/C=C/c1ccccc1
active: [1] 99.5% | [2] 99.7% | [3] 99.5% | [4] 99.5% | [5] 99.3% | [6] 99.4%

O=c1cc(C(O)C(O)C(O)C(O)CO)[nH]c(=O)[nH]1 (configuration not stated)
inactive: [1] 2.4% | [2] 7.1% | [3] 9% | [4] 24.9% | [5] -5.05% | [6] -4.6%

NC(=O)CC(N)C(=O)OCc1ccc([N+](=O)[O-])cc1 (configuration not stated)
inactive: [1] -12.7% | [2] 0% | [3] -3.45% | [4] -11.2% | [5] -5.95% | [6] -11.3%

Nc1cnc(Nc2cccc3ccccc23)o1
inactive: [1] -26.3% | [2] -35.3% | [3] -14.1% | [4] 0.35% | [5] 8.85% | [6] -15.7%

CN(C)C(=Nc1ccccc1)N(C)N
inactive: [1] -1.2% | [2] 5.7% | [3] -12.9% | [4] 0.75% | [5] 1.9% | [6] 0.95%

FC(F)(F)C(F)(F)C(F)(F)C(F)(F)C(F)(F)C(F)(F)C(F)(F)c1noc(C(F)(F)C(F)(F)C(F)(F)C(F)(F)C(F)(F)C(F)(F)C(F)(F)F)n1
inactive: [1] -0.55% | [2] 6.5% | [3] -5.4% | [4] -5.25% | [5] 0.85% | [6] 17.4%

O=C(O)C(=O)Cc1ccc(Br)cc1[N+](=O)[O-]
inactive: [1] 5.45% | [2] -6.6% | [3] 1.8% | [4] -3% | [5] 1.45% | [6] 12.2%

CC1(C)N=C(/C=N/O)C(C)(C)N1O
inactive: [1] 6.65% | [2] 0.55% | [3] 6.15% | [4] 6.3% | [5] -4.95% | [6] -18.7%

COc1ccc(NC(N)=O)cc1
inactive: [1] 12.2% | [2] -16.4% | [3] 0.05% | [4] -1.25% | [5] -6.35% | [6] 10.4%

O=C(O)/C=C\CCCCC(=O)O
inactive: [1] 35.4% | [2] 0.95% | [3] 15.1% | [4] 6.75% | [5] 13.8% | [6] 37.5%

CC(C)[Si](OC1=C(c2ccccc2)C(NC(=O)/C=C/c2ccc([N+](=O)[O-])cc2)CCC1)(C(C)C)C(C)C (configuration not stated)
inactive: [1] 19.2% | [2] 4.15% | [3] -0.2% | [4] -6.7% | [5] -5.35% | [6] 29.9%

CCc1cccc(C(C)C)c1NC(=O)/C(=N\NC(N)=O)C(C(=O)OC)c1cnc2ccccc2n1 (configuration not stated)
inactive: [1] 19.8% | [2] 29.8% | [3] 1.15% | [4] 11.1% | [5] 26.1% | [6] 21.4%

CC(C(O)C(F)(F)F)[N+](=O)[O-] (configuration not stated)
inactive: [1] -1.7% | [2] -4.5% | [3] 8.65% | [4] -5.2% | [5] -2.05% | [6] 17.2%

CCCCCCCCNCC(=O)O
inactive: [1] -20% | [2] -21.6% | [3] -5.35% | [4] 3.05% | [5] -13.1% | [6] -12.9%

CCOC(=O)CCN(CCC(=O)OCC)Cc1cc(Cl)c2cccnc2c1O
active: [1] 99.1% | [2] 98.6% | [3] 99% | [4] 98.5% | [5] 99.3% | [6] 97.8%

C[C@]12C(=O)OC[C@H](c3ccccc3)N1C(=O)N(Cc1ccccc1)[C@@H]2CO
inactive: [1] -27.8% | [2] -26.1% | [3] -17.6% | [4] 1.6% | [5] 17.1% | [6] -9.5%

O=C(O)CSc1ncccc1[N+](=O)[O-]
inactive: [1] 8.85% | [2] -0.65% | [3] -6.05% | [4] 12.9% | [5] -32.6% | [6] 4.35%

O=S(=O)(O/C(=C(\OS(=O)(=O)C(F)(F)F)c1ccccc1)c1ccccc1)C(F)(F)F
inactive: [1] 6.9% | [2] -20.2% | [3] -21.1% | [4] -4.8% | [5] -2.65% | [6] 10%
